# Data published in PubChem BioAssay.
# Where “and” joins values, the source holds several entries; their conditions need not be identical. Identical values can stand only once. Calls of active or inactive are those of the source. Unless noted, no stated cut-off is given here; in the data, active means parasite load remaining mostly below about 12% (no sharp cut-off); inactive means mostly above about 10%.
# Key:
# [1] = suppressors of polyQ aggregation in yeast, 75Q-TubU reporter (AID 1593); conditions: Yeast 75Q polyglutamine aggregation reporter
# [2] = inhibitors of mitochondrial cytochrome c release, biochemical, purified mitochondria (AID 1603); conditions: stronger effect = lower value;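 further: mouse liver mitochondria challenged with calcium chloride; signal normalized to the plate average as 100%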
# [3] = inhibitors of polyQ protein aggregation (AID 1604); conditions: polyglutamine-induced protein aggregation inhibition assay; stronger effect = higher value; tested at 2.5 µM
# [4] = liver-stage malaria parasite growth inhibition, primary screen, cell-based, HepG2, luciferase luminescence, HepG2 viability (AID 624349);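 further: 100% = mean of DMSO negative control wells on the same plate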; conditions: P. berghei liver stage in HepG2, luciferase luminescence, concentration not given here; parasite load remaining: stronger effect = lower value; viability: measured here: HepG2 viability without parasites
# [5] = stimulators of nuclear beta-catenin in C2C12, primary screen, imaging, WNT3A-conditioned medium, mouse C2C12, NPC library (AID 1117326; in the data active means nuclear beta-catenin stimulation mostly above about 4.2%, no sharp cut-off; inactive means mostly below about 10%); conditions: stronger effect = higher value
# [6] = stimulators of insulin release from INS-1E, primary screen, cell-based, 5 mM glucose, NPC library (AID 1117329;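 active means compound raises insulin release from rat beta cells at 5 mM glucose, no numeric limit stated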); conditions: rat INS-1E insulin secretion, at 10 µM, stronger effect = higher value
# [7] = growth inhibition of GSK3B-pretreated HCT116 cells – cell-based, CellTiter-Glo, 0.2 to 20 µM (AID 1117336;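 active means compounds lowering colon cancer cell viability after pretreatment blocking the GSK3B kinase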); conditions: HCT116 viability after GSK3B inhibitor, at 20 µM, stronger effect = higher value
# [8] = inhibition of endothelial tube formation, primary screen, imaging, VEGF stimulated, CD31 staining, tube area, NPC library (AID 1117340;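 active means compound that reduces growth-factor-driven endothelial tube area in a mixed cell culture, no cutoff stated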); conditions: VEGF-stimulated ADSC/ECFC co-culture, at 10 µM, stronger effect = higher value
# [9] = glucagon-like peptide 1 release enhancers, primary assay, NCI-H716 cell line, NPC library (AID 1117341;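 active means compound raises GLP1 secretion from the human gut endocrine cells, with no numeric limit stated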); conditions: NCI-H716 cells, at 10 µM, stronger effect = higher value
# [10] = HCT116 colon cancer cell growth inhibition, primary screen, CellTiter-Glo luminescence, NPC library (AID 1117342;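 active means compounds that lower survival of HCT116 colon cancer cells in the luminescence readout, no numeric limit stated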); conditions: at 20 µM (top of the series)
# [11] = CellTiter-Glo luminescent readout of SW480 viability loss, NPC library primary (AID 1117343;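 active means compounds that lower viability of the colon cancer cells in the luminescence readout, with no numeric limit stated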); conditions: CellTiter-Glo luminescence; at 20 µM (top of the series)
# [12] = decreased DLD-1 cellular survival, CellTiter-Glo luminescent readout, NPC compound collection, primary HTS (AID 1117346;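 active means compounds that lower survival of DLD-1 colon cancer cells in the luminescence readout, no cutoff given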); conditions: DLD-1 viability, CellTiter-Glo luminescence; at 20 µM (top of the series)
# [13] = molecular target: 6-phosphogluconate dehydrogenase, decarboxylating (Homo sapiens) (UniProt P52209); test: 6PGD enzyme inhibitors, primary screen, biochemical, human, recombinant enzyme, NADPH absorbance (AID 1159550;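 active means at least 20% inhibition of 6-phosphogluconate dehydrogenase activity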); conditions: recombinant 6PGD, NADPH absorbance 341 nm; at 10 µM; stronger effect = higher value
# [14] = differential killing of epithelial or mesenchymal cells, primary screen, imaging, PC-3E GFP, TEM4-18 mCherry, co-culture (AID 1345086;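 active means compounds killing one labelled cell type while sparing the other, by normalised counts and ratio limits, not self-fluorescent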;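 on all read-outs here: cells exposed to compound for 72 h before imaging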;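 on red/green cell ratio (normalised): normalised mesenchymal count divided by normalised epithelial count so high means epithelial killing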); conditions: imaging cell counts, at 1 µM; for red/green cell ratio (normalised): actives lie on both sides
# [15] = tested on: Aerobactin synthetase IucA (Klebsiella pneumoniae hvKP1); test: Biochemical IucA enzyme inhibition primary screen of the Spectrum library (AID 1346200; call rule not given here;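 further: 100% = wells without compound and 0% = wells lacking enzyme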); conditions: malachite green pyrophosphate, A620, at 8 µM, stronger effect = lower value
# [16] = sensitizers of A549 cells to miR-34 induction, primary screen, imaging, A549 dox-inducible miR-34, nuclei and caspase counts (AID 1347080;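 active means compounds whose cell count with miR-34 switched on is under 0.7 times the count with it off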); conditions: A549 miR-34 inducible, Hoechst nuclei count, 48 h
# [17] = survival rescue of mitochondrial mutant cells in low glucose, primary screen, MELAS cybrids, Rieske KO mouse fibroblasts, CellTiter-Glo (AID 1508586;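 active means mean z-score across replicates of 1.96 or higher in either the MELAS or the Rieske mutant cell line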;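 further: z relative to plate mean and SD of compound and empty wells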)
# [18] = molecular target: NAD(+) hydrolase SARM1 (Homo sapiens) (UniProt Q6SZW1); test: SARM1 TIR NADase inhibitors, cell lysate, NAD-Glo luminescence (AID 1508614;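 active means compound whose remaining NAD level is above about 45 nM, limit read from the data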); conditions: SAM-TIR HEK293T lysate NADase, at 1 µM, stronger effect = higher value
# [19] = molecular target: Mitogen-activated protein kinase 7 (Homo sapiens) (UniProt Q13164); test: ERK5 transactivation activators in reporter cells, primary screen, cell-based, HTS (AID 1508626;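 active means luciferase signal above three times the same-plate solvent-only control wells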;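 further: luciferase driven by Gal4-ERK5 fusion binding five Gal4 sites before minimal TATA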); conditions: HeLa Gal4-ERK5 transactivation, 18 h, at 5 µM, stronger effect = higher value
# [20] = viability rescue of complex I mutant cybrids, primary screen, cell-based, galactose medium, ATP luminescence (AID 1645843;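 active means z-score of at least 1.8 in each of two replicates, scored against plate mean and spread of sample wells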;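 further: positive z means more ATP and so rescue of galactose-driven cybrid death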); conditions: complex I mutant cybrid cells, 72 h, stronger effect = higher value
# [21] = measured here: epithelial PC-3E GFP cell survival
# [22] = measured here: mesenchymal TEM4-18 mCherry cell survival
# [23] = measured here: relative caspase fold change +Dox/-Dox
# [24] = measured here: total cells with miR-34 induction, stronger effect = lower value
# [25] = measured here: total cells without miR-34 induction
# [26] = MELAS cybrid survival, CellTiter-Glo 48 h, stronger effect = higher value
# [27] = Rieske KO mouse fibroblast survival, CellTiter-Glo 72 h
# Chain of NAD(+) hydrolase SARM1 (Homo sapiens) (Q6SZW1 whole entry, looked up, the tested form may be a part): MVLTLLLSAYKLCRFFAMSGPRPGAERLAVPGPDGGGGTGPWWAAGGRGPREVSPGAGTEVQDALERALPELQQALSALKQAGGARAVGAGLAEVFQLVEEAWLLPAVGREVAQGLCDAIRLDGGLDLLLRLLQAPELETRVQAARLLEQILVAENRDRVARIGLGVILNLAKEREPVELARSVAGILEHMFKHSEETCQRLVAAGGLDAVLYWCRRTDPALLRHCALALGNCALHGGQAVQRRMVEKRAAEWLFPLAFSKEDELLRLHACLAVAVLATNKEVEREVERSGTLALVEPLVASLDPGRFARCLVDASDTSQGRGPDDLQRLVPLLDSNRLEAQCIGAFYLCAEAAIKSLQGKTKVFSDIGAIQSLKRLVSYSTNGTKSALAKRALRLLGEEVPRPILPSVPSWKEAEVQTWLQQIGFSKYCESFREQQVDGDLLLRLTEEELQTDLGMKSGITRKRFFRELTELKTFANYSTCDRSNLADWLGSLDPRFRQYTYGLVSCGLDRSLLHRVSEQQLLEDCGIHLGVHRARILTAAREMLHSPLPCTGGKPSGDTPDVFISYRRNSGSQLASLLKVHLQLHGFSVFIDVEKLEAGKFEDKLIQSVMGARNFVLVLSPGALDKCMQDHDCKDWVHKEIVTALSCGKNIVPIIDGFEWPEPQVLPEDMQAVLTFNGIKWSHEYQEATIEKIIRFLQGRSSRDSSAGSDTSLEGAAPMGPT
# Chain of 6-phosphogluconate dehydrogenase, decarboxylating (Homo sapiens) (P52209 whole entry, looked up): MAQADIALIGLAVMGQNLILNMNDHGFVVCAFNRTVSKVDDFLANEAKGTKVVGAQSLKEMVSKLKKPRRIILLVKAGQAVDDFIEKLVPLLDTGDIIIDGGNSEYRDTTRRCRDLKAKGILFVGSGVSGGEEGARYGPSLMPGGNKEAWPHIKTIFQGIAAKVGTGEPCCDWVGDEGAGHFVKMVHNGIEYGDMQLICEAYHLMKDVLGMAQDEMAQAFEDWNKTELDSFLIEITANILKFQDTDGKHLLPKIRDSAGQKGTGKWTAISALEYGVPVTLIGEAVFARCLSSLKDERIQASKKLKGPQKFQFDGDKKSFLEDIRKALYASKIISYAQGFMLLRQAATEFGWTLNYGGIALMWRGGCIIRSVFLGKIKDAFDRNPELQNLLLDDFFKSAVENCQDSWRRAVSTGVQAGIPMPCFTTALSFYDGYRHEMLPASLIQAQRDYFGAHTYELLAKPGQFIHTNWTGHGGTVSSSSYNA
# Chain of Mitogen-activated protein kinase 7 (Homo sapiens) (Q13164 whole entry, looked up, the tested form may be a part): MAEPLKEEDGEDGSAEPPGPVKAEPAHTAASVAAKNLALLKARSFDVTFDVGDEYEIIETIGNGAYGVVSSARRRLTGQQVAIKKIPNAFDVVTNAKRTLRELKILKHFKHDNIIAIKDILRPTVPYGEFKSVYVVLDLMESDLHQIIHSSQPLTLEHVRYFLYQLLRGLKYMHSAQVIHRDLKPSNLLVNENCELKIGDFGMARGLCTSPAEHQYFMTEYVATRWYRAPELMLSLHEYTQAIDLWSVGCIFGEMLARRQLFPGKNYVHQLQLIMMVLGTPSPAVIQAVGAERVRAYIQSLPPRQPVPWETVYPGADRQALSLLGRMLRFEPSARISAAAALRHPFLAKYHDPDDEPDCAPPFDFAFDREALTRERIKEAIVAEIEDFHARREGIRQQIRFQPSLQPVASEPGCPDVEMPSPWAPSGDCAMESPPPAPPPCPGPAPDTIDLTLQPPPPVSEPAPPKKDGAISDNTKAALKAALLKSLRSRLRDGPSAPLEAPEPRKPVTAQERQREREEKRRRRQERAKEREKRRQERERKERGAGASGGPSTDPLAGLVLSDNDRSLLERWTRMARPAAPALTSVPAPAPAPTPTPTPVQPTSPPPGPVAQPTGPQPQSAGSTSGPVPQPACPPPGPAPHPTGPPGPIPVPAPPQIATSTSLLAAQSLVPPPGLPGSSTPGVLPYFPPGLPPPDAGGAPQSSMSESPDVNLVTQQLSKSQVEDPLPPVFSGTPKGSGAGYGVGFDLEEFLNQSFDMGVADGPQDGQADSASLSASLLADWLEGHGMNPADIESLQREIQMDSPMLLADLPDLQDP
smiles,measurement,setting,value
O=[N+]([O-])O[C@H]1CO[C@H]2[C@@H]1OC[C@H]2O[N+](=O)[O-],score,[1],1.7
same,cytochrome c release ratio,[2],0.66
same,inhibition of aggregation,[3],83.1%
same,parasite load remaining,[4],88.7% (inactive) and 89.6% (inactive) and 73.9% (inactive)
same,viability,[4],101% and 72.5% and 103%
same,nuclear beta-catenin stimulation,[5]; at 10 µM,1.4% (inactive)
same,nuclear beta-catenin stimulation,"[5]; stimulation, at 2 µM",0.8%
same,insulin secretion stimulation,[6],0.2% (inactive)
same,viability decrease,[7],-35.2% (inactive)
same,tube area decrease,[8],2.7% (inactive)
same,GLP1 secretion stimulation,[9],-0.1% (inactive)
same,inhibition of viability,[10],-4.45% (inactive)
same,viability decrease (inhibition),[11],10.7% (inactive)
same,viability decrease (inhibition),[12],-9.7% (inactive)
same,inhibition,[13],-5.58% (inactive)
same,red/green cell ratio (normalised),[14],1.14 (inactive)
same,normalised cell number,[14]; [21],1.17
same,normalised cell number,[14]; [22],1.33
same,activity remaining,[15],86.8% (inactive)
same,fold change,[16]; stronger effect = lower value,0.842 (inactive) and 0.816 (inactive)
same,fold change,[16]; [23],1.05 and 0.822
same,cell count,[16]; [24],8050 and 10900
same,cell count,[16]; [25],9560 and 13300
same,z-score,[17]; [26],-0.72 (inactive)
same,z-score,[17]; [27],-0.455
same,remaining NAD,[18],10 nM (inactive)
same,luciferase signal,[19],164 AU (inactive)
Cc1cccc(C)c1NC1=NCCCS1,score,[1],1.34
same,cytochrome c release ratio,[2],0.7
same,inhibition of aggregation,[3],87.3%
same,nuclear beta-catenin stimulation,[5]; at 10 µM,0.7% (inactive)
same,nuclear beta-catenin stimulation,"[5]; stimulation, at 2 µM",1.8%
same,insulin secretion stimulation,[6],3.2% (inactive)
same,viability decrease,[7],-8.6% (inactive)
same,tube area decrease,[8],-3.5% (inactive)
same,GLP1 secretion stimulation,[9],1.7% (inactive)
same,inhibition of viability,[10],10.6% (inactive)
same,viability decrease (inhibition),[11],-13.1% (inactive)
same,viability decrease (inhibition),[12],2.9% (inactive)
same,inhibition,[13],-17.7% (inactive)
same,red/green cell ratio (normalised),[14],1.15 (inactive)
same,normalised cell number,[14]; [21],1.1
same,normalised cell number,[14]; [22],1.27
same,activity remaining,[15],116% (inactive)
same,z-score,[17]; [26],-0.333 (inactive) and 0.534 (inactive) and -0.793 (inactive)
same,z-score,[17]; [27],-0.0574 and -0.344 and 0.356
same,remaining NAD,[18],10 nM (inactive)
same,luciferase signal,[19],36 AU (inactive)
same,z-score,[20],0.22 (inactive) and 0.48 (inactive)
CC(C)[N+](C)(CCC(C(N)=O)(c1ccccc1)c1ccccc1)C(C)C,score,[1],1.43
same,cytochrome c release ratio,[2],1.07
same,inhibition of aggregation,[3],35.2%
same,parasite load remaining,[4],94.4% (inactive) and 83.4% (inactive) and 60% (inactive)
same,viability,[4],100% and 76.1% and 93.6%
same,nuclear beta-catenin stimulation,[5]; at 10 µM,0.4% (inactive)
same,nuclear beta-catenin stimulation,"[5]; stimulation, at 2 µM",-0.3%
same,insulin secretion stimulation,[6],-0.4% (inactive)
same,viability decrease,[7],-32.8% (inactive)
same,tube area decrease,[8],-3.8% (inactive)
same,GLP1 secretion stimulation,[9],-1.4% (inactive)
same,inhibition of viability,[10],-3.83% (inactive)
same,viability decrease (inhibition),[11],22% (inactive)
same,viability decrease (inhibition),[12],-1.8% (inactive)
same,inhibition,[13],-13.2% (inactive)
same,red/green cell ratio (normalised),[14],0.98 (inactive)
same,normalised cell number,[14]; [21],1.19
same,normalised cell number,[14]; [22],1.17
same,activity remaining,[15],119% (inactive)
same,fold change,[16]; stronger effect = lower value,0.953 (inactive) and 0.875 (inactive)
same,fold change,[16]; [23],1.13 and 0.654
same,cell count,[16]; [24],8490 and 10700
same,cell count,[16]; [25],8910 and 12200
same,z-score,[17]; [26],-0.488 (inactive)
same,z-score,[17]; [27],-0.766
same,remaining NAD,[18],10 nM (inactive)
same,luciferase signal,[19],76 AU (inactive)
CC[n+]1c(-c2ccccc2)c2cc(N)ccc2c2ccc(N)cc21,score,[1],0.43
same,cytochrome c release ratio,[2],0.84
same,inhibition of aggregation,[3],47.5%
same,parasite load remaining,[4],116% (inactive)
same,viability,[4],83.5%
same,nuclear beta-catenin stimulation,[5]; at 10 µM,17.6% (inactive)
same,nuclear beta-catenin stimulation,"[5]; stimulation, at 2 µM",1%
same,insulin secretion stimulation,[6],2.1% (inactive)
same,viability decrease,[7],-24.6% (active)
same,tube area decrease,[8],29.5% (inactive)
same,GLP1 secretion stimulation,[9],-2.8% (inactive)
same,inhibition of viability,[10],79.1% (active)
same,viability decrease (inhibition),[11],52.1% (active)
same,viability decrease (inhibition),[12],83.7% (active)
same,inhibition,[13],7.37% (inactive)
same,red/green cell ratio (normalised),[14],2.8 (inactive)
same,normalised cell number,[14]; [21],0.31
same,normalised cell number,[14]; [22],0.87
same,activity remaining,[15],95.2% (inactive)
same,remaining NAD,[18],10 nM (inactive)
same,luciferase signal,[19],104 AU (inactive)
